# TDP1 cell noCPT: qHTS for Inhibitors of human tyrosyl-DNA phosphodiesterase 1 (TDP1): qHTS in cells in absence of CPT; DT40 Tdp1-/- hTDP1 cells, no CPT, ATP luminescence, 48 h; Potency, µM (top dose mostly 46.2 µM), most hits filed as inhibitors; hit rate 15% among 420,000; also: nearly all actives have a fitted effect of over 55% in size
#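 Growth of hTDP1-complemented DT40 Tdp1-knockout cells is measured by ATP luminescence after at least 48 hr compound exposure at 37 °C, with DMSO substituting for the 20 nM CPT used in the parallel screen.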
# 12-LOX inh: blocks human arachidonate 12S-lipoxygenase; P18054; purified 12hLO, xylenol orange hydroperoxide absorbance; Potency, µM (titrated, usually from 108 µM), hits mostly inhibitors; hit rate 1.1% among 580,000
# Target sequence (P18054 whole entry, looked up): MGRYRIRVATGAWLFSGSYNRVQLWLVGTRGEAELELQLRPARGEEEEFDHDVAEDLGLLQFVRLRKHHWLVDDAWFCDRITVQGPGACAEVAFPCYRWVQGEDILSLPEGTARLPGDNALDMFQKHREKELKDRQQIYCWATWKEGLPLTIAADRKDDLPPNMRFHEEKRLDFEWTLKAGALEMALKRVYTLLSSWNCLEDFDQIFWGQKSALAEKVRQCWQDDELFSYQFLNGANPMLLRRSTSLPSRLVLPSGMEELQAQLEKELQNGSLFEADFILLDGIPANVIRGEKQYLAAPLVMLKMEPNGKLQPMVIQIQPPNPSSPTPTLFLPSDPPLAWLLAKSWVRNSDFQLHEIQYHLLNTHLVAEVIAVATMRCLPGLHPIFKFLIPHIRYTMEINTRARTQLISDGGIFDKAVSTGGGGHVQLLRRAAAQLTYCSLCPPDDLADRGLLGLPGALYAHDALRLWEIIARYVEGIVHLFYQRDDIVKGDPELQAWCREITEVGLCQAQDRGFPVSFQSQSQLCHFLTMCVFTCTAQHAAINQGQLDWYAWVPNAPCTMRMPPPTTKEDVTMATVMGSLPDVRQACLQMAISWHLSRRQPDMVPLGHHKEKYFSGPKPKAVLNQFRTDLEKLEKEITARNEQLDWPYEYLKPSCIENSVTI
#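 Purified human 12hLO (150 nM final) in 25 mM Hepes, 0.01% Triton X-100, pH 7.0 was preincubated 15 min at room temperature with compound. Then 40 uM arachidonic acid was added, 30 min. Hydroperoxide was read by Fe-XO absorbance ratio 573/405 nm.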
# HT1080 IDH1KD tx: HT-1080 IDH1 knockdown cell toxicity (counter line) | HT-1080 IDH1 knockdown viability, ATP luminescence, 48 h | Potency, µM (series often up to 46.1 µM), most hits filed as cytotoxic | hit rate 2% among 360,000
#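 % activity derives from luminescence (CellTiter-Glo), normalised to DMSO and no-cell wells. HT-1080-IDH1KD cells, 750/well, had 48 h compound exposure at 37 °C.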
# HT1080NT lethal: kills 2HG-producing HT-1080-NT fibrosarcoma cells; HT-1080-NT fibrosarcoma viability, CellTiter-Glo ATP luminescence, 48 h; Potency, µM (series often up to 46.1 µM), actives largely listed as cytotoxic; hit rate 1.6% among 360,000; AID 686970;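 also: NT is the 2HG producing partner of a matched IDH1 knockdown line; nearly all actives have a fitted effect of over 55% in size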
#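 Compounds were tested in concentration-response format on HT-1080-NT cells for 48 hours at 37 degrees C. Cell viability came from CellTiter-Glo luminescence; curves were classified by r2, response magnitude and activity.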
# IL1B secr inh: inflammasome signaling inhibition, IL-1 beta readout | THP-1 LPS/ATP IL-1B secretion, AlphaLISA, 16 h; active compounds read low | activity change, % at 57.5 µM | hit rate 4.7% among 360,000 | AID 743279; in the data active = activity change below about -50%; inconclusive = mostly about -30% to -49%
#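 Secreted IL-1B measured by AlphaLISA bead assay after 16 h compound exposure of THP-1 cells; compounds (final up to 57.5 uM) added 1 h before LPS (250 ng/mL) and ATP (1.25 mM) stimulation; lower signal means less secretion.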
# TDP1 cell CPT: growth inhibition of DT40 Tdp1-/-;hTDP1 cells with camptothecin (screen for TDP1 inhibitors); chicken DT40 Tdp1-/-;hTDP1 cells + 20 nM CPT, ATP luminescence, 48 h; Potency, µM (top dose mostly 46.2 µM), hits mostly inhibitors; hit rate 12% among 420,000; AID 686979; also: nearly all actives have a fitted effect of over 55% in size
#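 Chicken DT40 Tdp1-/- cells stably complemented with human TDP1 were seeded at 400 cells/well in medium containing 20 nM camptothecin, exposed to pin-transferred compounds, and grown at 37 °C for at least 48 hr. Viability was read as ATP luminescence.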
# A number is an active result; n = inactive; u = inconclusive; x = no result shown; [ ] = dose if it differs, or a comment. This is one part of a sample in which hits are shown more often than they occur. Unless noted, calls follow the shape of the dose curve; as a rule, active = well fitted curve in the direction sought with a large enough effect; inconclusive = small, poorly fitted or top-dose-only effect, or another doubt; inactive = no such curve, though single readings can be large; an effect the other way counts as inactive or inconclusive.
SMILES,TDP1 cell noCPT,12-LOX inh,HT1080 IDH1KD tx,HT1080NT lethal,IL1B secr inh,TDP1 cell CPT
CC(=O)Nc1sc2c(c1C(N)=O)CCN(Cc1ccccc1)C2,n,n,n,n,n,n
CC1CCN(c2nc(-c3ccncc3)nc3ccccc23)CC1,u,u,u,u,n,u
Cc1cc2nc(CCN3CCOCC3)n(S(=O)(=O)c3ccc(C(C)(C)C)cc3)c2cc1C,u,n,n,n,n,18µM
CCCSc1nc2c(c(=O)[nH]c(=O)n2C)n1CC(O)COc1ccc(Cl)cc1 (centres undefined),x,n,x,x,x,x
Cc1ccc(C)c(NC(=O)/C(C#N)=C/c2ccc[nH]2)c1,n,n,n,n,n,18.4µM
CC#CC[N+](C)(C)CCCCCCCCCCCC,0.461µM,n,23.1µM,23.1µM,n,0.581µM
CC(Oc1ccc(C(C)C)cc1)C(N)=O (centres undefined),x,n,x,x,x,x
CN(CCO)c1ncnc2c1sc1nc(N3CCOCC3)c3c(c12)CCC3,21µM,n,n,n,n,13µM
CC(C)c1noc(-c2cccn3c(CNC(=O)c4ccccn4)nnc23)n1,x,n,x,x,x,x
O=C(O)C1Cn2c(nc3c(c2=O)C2(CCCC2)Cc2ccccc2-3)S1 (centres undefined),n,n,n,n,n,n
Cc1cccc(OCC(=O)NCC(=O)N/N=C/c2ccc(O)cc2O)c1,5.8µM,n,18µM,n,n,16µM
Cn1c(=O)c2c(nc(NCc3ccccc3)n2CCCc2ccccc2)n(C)c1=O,5.17µM,n,n,n,n,9.2µM
O=C(O)C1=NOC2CN(Cc3ccc(C(F)(F)F)cc3)CC12 (centres undefined),x,n[6.33 µM],x,x,x,x
O=C(CCC1CCCN(Cc2cnc(-c3ccccc3)s2)C1)Nc1ccccc1F (centres undefined),x,n,x,x,x,x
Cc1ccc(/C=C/C(=O)OC(C)C(=O)Nc2ccc(Cl)cn2)o1 (centres undefined),16µM,u,n,n,n,13µM
O=C(Nc1c(-c2ccc(F)cc2)nc2sccn12)c1ccc(S(=O)(=O)N2CCOCC2)cc1,x,n,x,x,x,x
COc1ccc(CNc2cccc(C(=O)O)c2C)c(OC)c1,x,n,x,x,x,x
O=C1/C(=C/c2ccccc2[N+](=O)[O-])COc2ccccc21,u,n,18µM,8.2µM,-104,2.6µM
Cc1ccc(C)c(N(CC(=O)NC2CCCC2)S(=O)(=O)c2ccccc2)c1,8.2µM,n,n,n,u,12µM
Cc1ccc(NC(=O)c2ccc(OCc3ccccc3)cc2)cc1,x,n,x,x,x,x
CCOC(=O)Cc1csc(NC(=O)/C=C/c2ccc(OC)cc2)n1,20.6µM,n,n,n,n,10.3µM
Cc1ccc(C(=O)Nc2nc(-c3ccccn3)cs2)cc1S(=O)(=O)N1CCOCC1,0.73µM,n,4.6µM,18µM,n,1.3µM
CCCN1C(=O)c2ccccc2NC1c1ccc(Cl)cc1 (centres undefined),n,u,n,n,n,n
COc1ccc2[nH]c(C)c(CCNC(=S)Nc3ccc(F)cc3)c2c1,23µM,u,n,n,n,16µM
COc1ccc(C2C(C(=O)Nc3cccc(OC)c3)c3ccccc3C(=O)N2C)cc1 (centres undefined),n,n,n,n,n,n
OC(COc1ccccc1)CN1CCN(CC(O)COc2ccccc2)CC1 (centres undefined),n,u,n,n,n,n
CC1(c2ccc(Cl)cc2)CC(C)(C)N(C(=O)c2cccc(F)c2)c2ccccc21 (centres undefined),18µM,u,x,x,x,u
CN1C[C@@H]2C(c3ccc(C(F)(F)F)cc3)C3(c4cccnc4)CC2(C3)[C@H]1c1ccccc1 (some centres undefined),18.4µM,u,n,u,u,u
Cc1ccc(-c2nc3ccccc3nc2-c2ccccc2)cc1,15µM,n,n,n,n,u
